Results filed as inconclusive are left out. Where a call stands in place of a potency, no number is given. Unmarked numbers belong to inactive results. The source made the active and inactive calls. Calls come from the whole dose curve; tested in HEK293 reporter line.

The assay in a line: qHTS for Inhibitors of the Functional Ribonucleoprotein Complex (vRNP) of Lassa (LASV) Arenavirus: LASV Primary Screen - GLuc reporter signal (AID 1347082). Note: nearly all actives have a fitted effect of over 60% in size. The note with it: LASV minigenome vRNP, Gaussia luciferase reporter; series mostly up to 57.5 µM. Background: qHTS replaces the single test concentration by a dilution series.
For the molecule `CC1(C)O[C@H]2C[C@@H]3[C@H]4CCC5=CC(=O)C=C[C@]5(C)[C@@]4(F)[C@@H](O)C[C@]3(C)[C@]2(C(=O)CO)O1`, the Potency result is “inactive”. Take `O=C(O)/C=C/c1ccc2c(c1)OCO2`: the Potency result is “inactive”. Regarding `CC1(C)Oc2ccc3ccc(=O)oc3c2[C@@H](O)[C@H]1O`, the Potency entry was “inactive”. The same measure, in the same setting: for `CC1(C)O[C@@H]1COc1c2ccoc2cc2oc(=O)ccc12` the value was “inactive”; for `COc1ccc(/C=C/C(=O)O)cc1`, “inactive”. On the same count and under the same terms, for `CC(O)CC(=O)O` (configuration not stated) the value was “inactive”; for `O=C1CC(c2ccc(O[C@@H]3OC(CO)[C@@H](O)C(O)C3O)cc2)Oc2cc(O)ccc21` (some centres not stated), “inactive”. With `Nc1nc2c(ncn2[C@@H]2O[C@H](CO)[C@@H](O)[C@@H]2O)c(=O)[nH]1`, the Potency result was “inactive”.

Regarding `NC(=O)[C@H]1CCCN1C(=O)[C@H](Cc1cnc[nH]1)NC(=O)[C@@H]1CCC(=O)N1`, the activity change, negative = inhibition is 10.2% [at 5.82 µM]. As for `COc1ccc(CCNC(=O)/C=C\c2ccccc2)cc1OC`, the Potency result is “inactive”. In the case of `CCCCCCCOC(C)=O`, the Potency entry is “inactive”. Take `CC1=CC(C/C(C)=C/COc2ccc3ccc(=O)oc3c2)OC1=O` (configuration not stated): the Potency entry was “inactive”. Consider `C[C@]12CCC3C(CC[C@H]4C[C@@H](O)CC[C@]34C)C1C[C@@H](O)C2=O` (some centres not stated), for which the Potency entry is “inactive”. With `CCCCCCCCCCCC(=O)OCC`, the Potency result is “inactive”. In the case of `CC1=CCC(O)(C(C)C)CC1` (configuration not stated), the Potency entry was “inactive”. Consider `O=C1CCC[C@H]2[C@@H]3CCCN4CCC[C@H](CN12)[C@H]34`, for which the Potency result is “inactive”. For the molecule `CC(C)=CCC[C@](C)(O[C@@H]1O[C@H](CO)[C@@H](O)[C@H](O)[C@H]1O)[C@H]1CC[C@]2(C)[C@@H]1[C@H](O)C[C@@H]1[C@@]3(C)CC[C@H](O[C@@H]4O[C@H](CO)[C@@H](O)[C@H](O)[C@H]4O[C@@H]4O[C@H](CO)[C@@H](O)[C@H](O)[C@H]4O)C(C)(C)[C@@H]3[C@@H](O)C[C@]12C`, the Potency result was “inactive”.

(Values after PubChem BioAssay (NCATS).)
